Source: the supplement of paper PMC13380429

Columns and labels:
[1] = tested on: Vero E6 infected with SARS-CoV-2; assay: morphology score (similarity to uninfected cells); higher = more like uninfected cells; conditions: 24 h
[2] = tested on: Vero E6 infected with SARS-CoV-2; assay: SARS-CoV-2 infection rate relative to infected DMSO; higher = more infection, active = 60 or less; conditions: 24 h

| Compound | morphology score [1] | SARS-CoV-2 infection rate [2] |
| --- | --- | --- |
| CN1CCN(CCCN2c3ccccc3Sc3ccc(Cl)cc32)CC1 [prochlorperazine] (10 µM) | 0.742 | 27.5% (active) |
| C[C@@H](O)[C@H]1C(=O)N2C(C(=O)O)=C(S[C@@H]3CN[C@H](C(=O)N(C)C)C3)[C@H](C)[C@H]12 [meropenem] (10 µM) | 0.0366 | 104% (inactive) |
| O[C@@H]1CO[C@H]2[C@@H]1OC[C@@H]2O [isosorbide] (10 µM) | 0.0141 | 112% (inactive) |
| CN1CCN(c2nc3ccccc3nc2Cl)CC1 (10 µM) | 0.162 | 102% (inactive) |
| CC(C)c1cc(C(=O)N2Cc3ccc(CN4CCN(C)CC4)cc3C2)c(O)cc1O (10 µM) | 0.185 | 118% (inactive) |
| COc1ccc(-c2oc3c(CC=C(C)C)c(O[C@@H]4O[C@H](CO)[C@@H](O)[C@H](O)[C@H]4O)cc(O)c3c(=O)c2O[C@@H]2O[C@@H](C)[C@H](O)[C@@H](O)[C@H]2O)cc1 [icariin] (10 µM) | 0.141 | 106% (inactive) |
| O=C(c1c2ccccc2cc2ccccc12)N1CCC(N2CCC[C@@H](C(=O)N3CCOCC3)C2)CC1 (10 µM) | 0.0309 | 93.5% (inactive) |
| CCC(=O)O[C@@H](O[P@@](=O)(CCCCc1ccccc1)CC(=O)N1C[C@H](C2CCCCC2)C[C@H]1C(=O)O)C(C)C [fosinopril] (10 µM) | -0.0286 | 104% (inactive) |
| CS(=O)(=O)c1ccc(C2=C(c3ccccc3)C(=O)OC2)cc1 [rofecoxib] (10 µM) | 0.0705 | 96.5% (inactive) |
| O=C1c2c(O)ccc(O)c2C(=O)c2c(NCCNCCO)ccc(NCCNCCO)c21 [mitoxantrone] (0.833333 µM) | -0.00869 | 108% (inactive) |
| CN1C(=O)N(c2cc(Cl)cc(Cl)c2)C(=O)[C@@]1(C)Cc1ccc(Br)cc1 (10 µM) | 0.25 | 96.5% (inactive) |
| Clc1ccc(C(c2ccccc2Cl)C(Cl)Cl)cc1 (stereo not given) [mitotane] (10 µM) | -0.173 | 112% (inactive) |
| c1ccc(CCNc2nc(-c3ccccc3)cs2)cc1 [fanetizole] (10 µM) | -0.0158 | 99.5% (inactive) |
| CCN1CCCC1CNC(=O)c1cc(S(=O)(=O)CC)c(N)cc1OC (stereo not given) [amisulpride] (10 µM) | 0.114 | 105% (inactive) |
| CN1C(=O)/C(=C2/C(=O)Nc3ccccc32)c2ccccc21 [meisoindigo] (0.833333 µM) | 0.0882 | 96.5% (inactive) |
| CC(C)Cc1ccc([C@@H](C)C(=O)NCCO)cc1 (racemic) [mabuprofen] (10 µM) | 0.127 | 109% (inactive) |
| CCOc1nc2cccc(C(=O)OC(C)OC(=O)OC3CCCCC3)c2n1Cc1ccc(-c2ccccc2-c2nn[nH]n2)cc1 (stereo not given) [candesartan-cilexetil] (10 µM) | 0.13 | 92.5% (inactive) |
| CC1(C)Oc2ccc(C#N)cc2[C@@H](N2CCCC2=O)[C@@H]1O [levcromakalim] (10 µM) | 0.221 | 97% (inactive) |
| O=C(OC[C@H]1O[C@@H](OC(=O)c2cc(O)c(O)c(OC(=O)c3cc(O)c(O)c(O)c3)c2)[C@H](OC(=O)c2cc(O)c(O)c(OC(=O)c3cc(O)c(O)c(O)c3)c2)[C@@H](OC(=O)c2cc(O)c(O)c(OC(=O)c3cc(O)c(O)c(O)c3)c2)[C@@H]1OC(=O)c1cc(O)c(O)c(OC(=O)c2cc(O)c(O)c(O)c2)c1)c1cc(O)c(O)c(OC(=O)c2cc(O)c(O)c(O)c2)c1 [tannic-acid] (10 µM) | -0.112 | 114% (inactive) |
| O=c1[nH]c2ccccc2c(=O)n1CCCN1CCN(c2ccccc2)CC1 [pelanserin] (10 µM) | 0.0358 | 104% (inactive) |
| O=C(NCCCCN1CCN(c2cccc(Cl)c2Cl)CC1)c1ccc2c(c1)Cc1ccccc1-2 (10 µM) | -0.00329 | 105% (inactive) |
| O=C(c1ccccn1)c1cnn2c(-c3ccncc3)ccnc12 [ocinaplon] (10 µM) | -0.0527 | 117% (inactive) |
| CC12CCC(CC1=O)C2(C)C (stereo not drawn) [camphor-(+)] (10 µM) | 0.101 | 107% (inactive) |
| C/C(O)=C(\C#N)C(=O)Nc1cc(Br)ccc1Br (10 µM) | 0.00477 | 105% (inactive) |
| CCCCCCCCCCCCC[N+](C)(C)Cc1ccccc1 [benzalkonium] (10 µM) | 0.0369 | 105% (inactive) |
